High-throughput results as filed in PubChem.
KDM4E inh: qHTS Assay for Inhibitors of Human Jumonji Domain Containing 2E (JMJD2E); Lysine-specific demethylase 4E (Homo sapiens), B2RXH2; JMJD2E catalytic domain, FDH-coupled NADH fluorescence (FDH is formaldehyde dehydrogenase); Potency, µM (top dose mostly 57.1 µM), most hits filed as inhibitors; actives 1.6% (n = 230,000); AID 2147, 2009; active = well fitted inhibition curve with a large enough effect, not every such curve was filed as active; inconclusive = small, poorly fitted or top-dose-only effect, or another doubt; inactive = no such curve, though single readings can be large or run the other way; note: nearly all actives have a fitted effect of over 50% in size
ALDH1A1 inh: qHTS Assay for Inhibitors of Aldehyde Dehydrogenase 1 (ALDH1A1); AID 1030, 2008; actives 7.3% (n = 220,000); Potency, µM (doses to about 75.3 µM), usual class: inhibitors; Purified ALDH1A1, NADH fluorescence, propionaldehyde substrate; Aldehyde dehydrogenase 1A1 (Homo sapiens), P00352; active = well fitted inhibition curve with a large enough effect, not every such curve was filed as active; inconclusive = small, poorly fitted or top-dose-only effect, or another doubt; inactive = no such curve, though single readings can be large or run the other way
Target sequence (P00352 whole entry, looked up): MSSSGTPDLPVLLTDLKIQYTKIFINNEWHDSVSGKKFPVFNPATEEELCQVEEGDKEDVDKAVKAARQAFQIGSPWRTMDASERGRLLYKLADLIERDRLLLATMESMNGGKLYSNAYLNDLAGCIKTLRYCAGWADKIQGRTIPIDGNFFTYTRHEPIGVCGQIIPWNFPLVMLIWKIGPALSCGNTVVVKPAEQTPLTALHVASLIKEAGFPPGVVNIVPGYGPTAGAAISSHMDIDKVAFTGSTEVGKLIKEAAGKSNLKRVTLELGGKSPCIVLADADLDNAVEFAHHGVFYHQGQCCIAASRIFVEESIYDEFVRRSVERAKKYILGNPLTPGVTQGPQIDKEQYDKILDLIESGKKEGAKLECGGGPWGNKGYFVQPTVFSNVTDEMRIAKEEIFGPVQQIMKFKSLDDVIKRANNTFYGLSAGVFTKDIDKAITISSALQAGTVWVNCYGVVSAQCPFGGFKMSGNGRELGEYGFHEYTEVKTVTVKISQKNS
Sfp inh: qHTS Assay for Inhibitors of Bacillus subtilis Sfp phosphopantetheinyl transferase (PPTase) | 4'-phosphopantetheinyl transferase ffp (Bacillus subtilis), Q9F4F7 | Biochemical Sfp PPTase activity, qHTS | Potency, µM, usual class: inhibitors | actives 3.5% (n = 310,000) | AID 1490, 2009;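 note: the enzyme is Sfp with the accession as filed and its product quenches rhodamine fluorescence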
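Sfp 15 nM + cpd, 15 min RT; start w/ rhodamine-CoA 5 uM, BHQ-2-YbbR 12.5 uM (final); 50 mM Hepes pH 7.6, 10 mM MgCl2, 0.01% NP-40, 0.01% BSA; read 525/598 nm at 0 and 30 min.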
G9a block: qHTS Assay for Inhibitors of Histone Lysine Methyltransferase G9a; Histone-lysine N-methyltransferase EHMT2 (Homo sapiens), Q96KQ7; Potency, µM (series often up to 102 µM), actives largely listed as inhibitors; G9a H3K9 monomethylation, AlphaScreen, 2 h; actives 8.8% (n = 350,000); AID 504332, 2011; note: nearly all actives have a fitted effect of over 75% in size
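AlphaScreen read-out: biotin-H3K9 peptide (500 nM) methylation by 20 nM enzyme with 20 uM SAM, 2 h at room temperature after 15 min compound preincubation; anti-monomethyl H3K9 antibody plus donor/acceptor beads, 10 min dark.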
LMNA splice mod: qHTS Assay for Modulators of Lamin A Splicing | HeLa LMNA splicing GFP/RFP minigene ratio, 48 h | Potency, µM (top dose mostly 46.1 µM), usual class: inhibitors | actives 0.01% (n = 200,000); active = well fitted inhibition curve with a large enough effect in the signal ratio, with a control signal flat, not every such curve was filed as active; inconclusive = small, poorly fitted or top-dose-only effect, or effect the other way, or a change in a side signal; the % refers to the signal ratio
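S3 HeLa stable clones carrying a lamin A-EGFP splicing minigene plus DsRed2 were seeded at 600 cells/well in Opti-MEM with 2% FBS, pin-dosed and incubated 48 h at 37°C. Acumen cytometry (488 nm) gave the GFP/RFP total-intensity ratio.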
miR-21 act: qHTS Assay for Modulators of miRNAs and/orActivators of miR-21. 340,000 tested, under 10 active. HeLa miR-21 FLuc reporter, luciferase, 48 h. Potency, µM (highest dose often 38.3 µM), most hits filed as activators;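 note: miR-21 action dims this reporter so a rising signal means less miR-21 action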
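Compounds were titrated across several concentrations (up to approximately 40 uM) and incubated 48 hours with HeLa miR-21-FLuc reporter cells (miR-21 target sequence downstream of FLuc, endogenous miR-21). Readout was firefly luciferase luminescence after lytic detection reagent.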
Large screens that a line does not name were inactive; ! = repeats disagree. Sampled rows, rich in hits. Any-hit rate of the full collection: about 13%. Unless noted, calls come from the whole dose curve; as a rule, active = well fitted curve in the direction sought with a large enough effect; inconclusive = small, poorly fitted or top-dose-only effect, or another doubt; inactive = no such curve, though single readings can be large; an effect the other way counts as inactive or inconclusive.

O=C(CSc1nnnn1Cc1ccccc1)NC1CCCCC1	ALDH1A1 inh inconclusive, G9a block 50µM, LMNA splice mod inconclusive
COC(=O)C1=C(C)NC2=C(C(=O)c3ccccc32)C1c1cccc(OC)c1 (stereo not given)	G9a block 50µM (no result: ALDH1A1 inh, LMNA splice mod)
CN1C(=O)/C(=C/c2cc(C(C)(C)C)c(O)c(C(C)(C)C)c2)NC1=S	ALDH1A1 inh inconclusive, G9a block 12.6µM (no result: LMNA splice mod)
c1cc2c(cn1)cnc1cscc12	KDM4E inh inconclusive, ALDH1A1 inh inconclusive, G9a block 79.4µM, LMNA splice mod inconclusive
CCOC(=O)c1sc(NC(=O)CSc2nnc(Cc3ccccc3)o2)c(C#N)c1C	ALDH1A1 inh 0.562µM, Sfp inh 3.16µM, G9a block inconclusive
N#Cc1c(NC(=O)COC(=O)C2CC3C=CC2C3)oc(-c2ccccc2)c1-c1ccccc1 (stereo not given)	KDM4E inh inconclusive, ALDH1A1 inh inconclusive, G9a block 7.08µM, LMNA splice mod inconclusive
O=C(N/N=C/c1coc2ccccc2c1=O)c1cc(Br)c(O)c(Br)c1	G9a block 50.1µM (no result: KDM4E inh, ALDH1A1 inh, LMNA splice mod)
Nc1nc2c(ncn2[C@@H]2O[C@H](COP(=O)(O)OP(=O)(O)O)[C@@H](O)[C@H]2O)c(=O)[nH]1	none (no result: KDM4E inh, LMNA splice mod, miR-21 act)
O=C(NC1CC(=O)N(c2cccc(F)c2)C1)c1cc2ccccc2o1 (stereo not given)	LMNA splice mod inconclusive (no result: KDM4E inh, ALDH1A1 inh, Sfp inh)
Cc1ccc(-c2nc(C#N)c(N3CCC(C)CC3)o2)cc1	G9a block 10µM (no result: KDM4E inh, ALDH1A1 inh, LMNA splice mod)
COc1ccccc1NC(=O)c1c(NCc2ccc(OC)c(OC)c2OC)sc2c1CCCC2	G9a block inconclusive, LMNA splice mod inconclusive (no result: KDM4E inh, ALDH1A1 inh, Sfp inh)
Cc1ccc(C(=O)CSc2nsc(C)c2C#N)cc1	ALDH1A1 inh inconclusive, Sfp inh 20µM, G9a block 4.5µM
CCOc1ccccc1NC(=O)Cn1c(=O)n(CCCC(=O)NCCOC)c(=O)c2cc(OC)c(OC)cc21	none (no result: KDM4E inh, ALDH1A1 inh, Sfp inh, LMNA splice mod)
CC(=O)Nc1ccc(S(=O)(=O)N(CC(=O)O)Cc2ccccc2)cc1	none
CCOc1cc(N2CCOCC2)c(OCC)cc1NC(=O)c1ccc(NC(C)=O)cc1	LMNA splice mod inconclusive
Cc1c(Cl)cnc(NC(=O)COC(=O)c2ccc([N+](=O)[O-])s2)c1Cl	ALDH1A1 inh 11.2µM, Sfp inh inconclusive, G9a block 25.1µM
CCOc1ccc(N2C(=O)CC(N3CCC(O)(c4ccc(Br)cc4)CC3)C2=O)cc1 (stereo not given)	ALDH1A1 inh inconclusive, G9a block 44.7µM
O=C1c2ccccc2C(=O)N1CCCCN(C(=O)c1cc2ccccc2oc1=O)c1ccc(Cl)cc1	ALDH1A1 inh 7.9µM
CC(C)Oc1ccc(CNC(=O)CCn2c(=O)c3cccn3c3ccc(F)cc32)cc1	LMNA splice mod inconclusive (no result: KDM4E inh, ALDH1A1 inh, Sfp inh)
CCCC(=O)Nc1nnc(SCc2cc(=O)n3cccc(C)c3n2)s1	none (no result: KDM4E inh, ALDH1A1 inh, Sfp inh)
O=C(NCc1ccco1)[C@@H]1CSC2c3ccccc3C(=O)N21 (stereo not given in full)	Sfp inh 35.5µM
Fc1ccc(-c2csc(Nc3ccccn3)n2)cc1	G9a block 79µM (no result: KDM4E inh, ALDH1A1 inh, LMNA splice mod)
COc1cccc(CNC(=O)CN2C(=O)N(c3cc(C)ccc3C)S(=O)(=O)c3ccccc32)c1OC	LMNA splice mod inconclusive (no result: KDM4E inh, ALDH1A1 inh, Sfp inh)
COc1cccc(N2CCN(C(=O)c3cnn(C(C)(C)C)c3C3CCN(C(=O)OC(C)(C)C)CC3)CC2)c1	G9a block inconclusive (no result: KDM4E inh, ALDH1A1 inh, Sfp inh)
CCC(=O)N1CCc2cc(S(=O)(=O)N3CCc4ccccc4C3)ccc21	KDM4E inh inconclusive, ALDH1A1 inh inconclusive
NC(=S)N/N=C/c1coc2cc(Br)ccc2c1=O	ALDH1A1 inh 2µM, LMNA splice mod inconclusive
CN(C)CCOCCOc1ccccc1-c1ccccc1	ALDH1A1 inh inconclusive, Sfp inh 79µM
CCOc1cccc(OCCOCCN(C)C)c1	KDM4E inh inconclusive, G9a block 11µM
Cc1ccc2[nH]c(C)c(/C=C/c3cc[n+](C)cc3)c2c1	none (no result: KDM4E inh, ALDH1A1 inh, LMNA splice mod)
COc1ccc(-c2cc(-c3ccco3)[nH]c(=O)c2C#N)cc1OC	KDM4E inh inconclusive, ALDH1A1 inh inconclusive, Sfp inh 22.4µM, G9a block 10µM (no result: LMNA splice mod)
Cc1cc(S(=O)(=O)NCc2ccncc2)c(C)cc1Br	none (no result: KDM4E inh, ALDH1A1 inh, LMNA splice mod)
COc1ccc(/C=N/Nc2cc(C)nc3ccc(Br)cc23)cc1	Sfp inh 56µM, miR-21 act inconclusive (no result: KDM4E inh, ALDH1A1 inh, LMNA splice mod)
COc1ccc(CNC2CCCc3ccccc32)c(OC)c1 (stereo not given)	none (no result: KDM4E inh, ALDH1A1 inh, G9a block, LMNA splice mod)
c1cc2cn[nH]c2cc1NC1CCCCCC1	KDM4E inh inconclusive, ALDH1A1 inh inconclusive, Sfp inh 45µM, G9a block 4.5µM
O=C(O)/C=C/C(=O)Nc1ccc(OCc2ccccc2)cc1	G9a block 56.2µM (no result: ALDH1A1 inh, LMNA splice mod)
O=C(Nc1ccccc1)Nc1ccc(C(=O)N2CCCC2)cc1	none (no result: LMNA splice mod)
